Screening data deposited in PubChem by several laboratories.
ALR inh: inhibitors of human ALR sulfhydryl oxidase, primary screen, biochemical, H2O2 detection, HRP-luminol luminescence, single point. inhibition, % (test concentration not listed). actives 3.8% (n = 290,000). FAD-linked sulfhydryl oxidase ALR (Homo sapiens), P55789. AID 485317, 2010. purified ALR, DTT oxidation;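 active means mean replicate inhibition above about 79%, with every replicate also reaching it, limit read from the data; inconclusive means only one of the two criteria met; inactive means mean below limit and not every replicate reaching it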
Target sequence (P55789 whole entry, looked up): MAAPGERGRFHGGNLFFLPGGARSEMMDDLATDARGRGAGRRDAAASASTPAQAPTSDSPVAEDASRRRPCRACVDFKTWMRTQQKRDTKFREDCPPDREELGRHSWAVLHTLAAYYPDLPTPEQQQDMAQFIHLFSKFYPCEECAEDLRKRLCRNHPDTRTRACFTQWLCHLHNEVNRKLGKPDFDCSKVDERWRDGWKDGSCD
ABHD5-PLIN5 inh: ABHD5-PLIN5 interaction inhibitors, primary screen, cell lysate, split luciferase complementation, luminescence | Perilipin-5 (Homo sapiens) + 1-acylglycerol-3-phosphate O-acyltransferase ABHD5 (Homo … | Split G. princeps luciferase complementation, 4 h | inhibition, % at 4 µM | actives 0.78% (n = 360,000) | AID 602281, 2012;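 active means inhibition above the mean inhibition across every tested compound plus 3 SD, cut at about 22% in these data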;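 further: 0% = DMSO only wells and the 100% control is not disclosed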
PRMT1 inh: PRMT1 methyltransferase inhibitors, primary screen, biochemical, fluorescence polarization; Protein arginine N-methyltransferase 1 (Homo sapiens), Q99873; recombinant PRMT1, activity-based probe fluorescence polarization; inhibition, % at 2.79 µM; actives 1.3% (n = 370,000); AID 652257, 2013;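 active means inhibition above about 21% made by adding two undisclosed values, limit read from the data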
Target sequence (Q99873 whole entry, looked up): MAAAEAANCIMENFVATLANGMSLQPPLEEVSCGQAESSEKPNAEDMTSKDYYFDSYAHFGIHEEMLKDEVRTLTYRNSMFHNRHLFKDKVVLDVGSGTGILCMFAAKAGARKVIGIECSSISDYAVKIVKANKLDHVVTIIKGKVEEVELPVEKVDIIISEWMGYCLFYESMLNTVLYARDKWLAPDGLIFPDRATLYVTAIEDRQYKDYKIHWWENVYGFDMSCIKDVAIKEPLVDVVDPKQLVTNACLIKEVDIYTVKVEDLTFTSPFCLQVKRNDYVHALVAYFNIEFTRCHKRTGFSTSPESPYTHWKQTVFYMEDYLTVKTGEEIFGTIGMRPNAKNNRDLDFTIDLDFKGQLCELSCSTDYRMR
LANA-H2A inh: blockers of LANA interaction with H2A/H2B – biochemical, FP readout, HTS, primary screen | Protein LANA1 (Human herpesvirus 8 type P (isolate GK18)), Q9QR71 | cell-free LANA-H2A/H2B peptide, fluorescence polarization | inhibition, % (no concentration beside the values) | actives 0.6% (n = 320,000) | AID 2629, 2010; in the data active means inhibition mostly above about 10%, no sharp cut-off; inactive means mostly below about 6.7%
Rtt109 Vps75: inhibitors of C. albicans Rtt109/Vps75 HAT, primary screen, biochemical, ThioGlo CoA-SH fluorescence, plate reader | Histone acetyltransferase RTT109 (Candida albicans (strain SC5314 / ATCC MYA-2876)), … | purified Rtt109/Vps75, 4 h | inhibition, % at 34.9 µM | actives 0.16% (n = 330,000);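 active means inhibition of at least 50% in every replicate; inconclusive means best replicate reaches 50% inhibition but some replicates fall short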
rCAG binder: binders of r(CAG) RNA repeats, primary screen, biochemical, fluorescence. AID 651821, 2012. inhibition, % at 3 µM. r(CAG) RNA repeat, TO-PRO-1 dye displacement fluorescence. actives 1.3% (n = 370,000);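 active means inhibition above the plate cutoff, the mean of all test compounds on that plate plus 3 SD, cut at about 35% in these data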;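 further: 0% = DMSO alone and 100% = 100 µM mitoxantrone as full dye displacement; higher means more dye released from RNA so lower well fluorescence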
* hit, by the source's call; u = inconclusive; x = no result shown; ! = not confirmed by another sample. In the library only some 5.9% were active in any assay of this set; here they are far more common.

SMILES	ALR inh	ABHD5-PLIN5 inh	PRMT1 inh	LANA-H2A inh	Rtt109 Vps75	rCAG binder
C[C@H]1[C@@H](NC(=O)C2CCC2)CC[C@@]23CCCN2C(=O)CCC[C@@H]13	x	x	1	x	x	x
CC(C)(C)c1cc(NC(=O)CCl)n(-c2ccccc2)n1	x	0	-3	-2	-13	0
COc1ccc(/C=N/Nc2nc3ccccc3o2)cc1O	99*	3	3	2	-2	1
Cc1ccc(S(=O)(=O)N2CCOCC2)cc1NC(=O)CN1CCN(c2ccc(O)cc2)CC1	97*	2	13	-1	7	4
OCCN(CCO)c1cc2c3ccccc3ccc2c2ccccc12	x	-9	0	x	-9	8
CC(=O)c1ccc(-c2cnc3c(NC=O)cc(-c4cnn(C)c4)cn23)cc1	x	9	7	x	x	10
Cc1ccc(-c2noc(C3CCCN(C(=O)c4c(F)cccc4F)C3)n2)cc1 (stereo not given)	0	-4	1	-2	1	-5
COc1cccc(C2NC(=S)N(Cc3ccccc3)C(C)=C2C(C)=O)c1 (stereo not given)	x	x	7	x	x	2
CCOC(=O)C1CCCN(C(=O)c2ccc(SC(F)(F)F)cc2)CC1 (stereo not given)	x	3	7	x	x	-3
Cc1ccc2nc(-c3ccc(Cl)cc3)c(Cc3ccsc3)n2c1	x	x	4	x	x	13
CN(C)/C=C1/C=C(c2ccccc2)OC1=O	99*	13	6	-2	-10	7
CNC(=O)c1c(NC(=O)c2ccc(N3C(=O)CCC3=O)cc2)sc2c1CCC(C)C2 (stereo not given)	59	10	1	-3	-6	4
COc1ccc(NC(=S)NN(C)C(=S)Nc2ccc(OC)cc2)cc1	99*	-17	-2	-2	-1	2
CCCCn1cnc2c(=O)[nH]ccc21	x	x	-6	x	x	2
CCOc1ccc(-n2c(=S)sc3c(=O)[nH]c(SCC(=O)NC(C)CC)nc32)cc1 (stereo not given)	1	9	-1	3	-13	19
COCC(=O)Nc1ccc2c(c1)[C@H]1C[C@@H](CC(=O)NCC3CC3)O[C@H](CO)[C@H]1O2	x	x	-1	x	x	2
O=C(NCc1ccccc1)C1C(c2ccc3c(c2)OCO3)=Nc2ccccc2N1C(=O)c1cccc2ccccc12 (stereo not given)	x	8	1	x	x	14
Cc1ccc(S(=O)(=O)c2c(C)nn(C(C)(C)C)c2OC(=O)c2ccco2)cc1	-1	-2	1	15*	-7	-4
O[C@H](COc1ccc(Cl)cc1)CN1CCC(C(O)(c2ccccc2)c2ccccc2)CC1	x	x	-7	x	x	0
COc1ccc(NCc2cc(=O)[nH]c3ccccc23)cc1	99*	-11	2	0	-2	2
COC(=O)C1CN(Cc2cn(Cc3ccc(Cl)cc3)nn2)CCS(=O)(=O)N1Cc1ccc(C)cc1 (stereo not given)	x	x	2	x	x	-1
Cc1cc(C)cc(NC(=O)C(Sc2nnc(C)c(=O)[nH]2)c2ccccc2)c1 (stereo not given)	-1	-1	-6	2	18	27
Cc1ccc(S(=O)(=O)NNC(=O)NC23CC4CC(CC(C4)C2)C3)cc1	94*	10	-3	-1	24	-3
COc1ccc2[nH]cc(C(=O)CNc3nc(C)cs3)c2c1	81*	-1	7	-1	17	9
COc1ccc(/C=C/C(=O)NC2=NCCS2)c(OC)c1	x	x	-2	x	x	x
SMILES	ALR inh	ABHD5-PLIN5 inh	PRMT1 inh	LANA-H2A inh	Rtt109 Vps75	rCAG binder
COC(=O)c1ccc(NC(=O)CN2CCC(NC(=O)c3ccccc3F)CC2)cc1	x	1	-2	x	x	0
CS(=O)(=O)C1=NN2C(=N)/C(=C\c3ccc(OC(=O)c4ccco4)cc3)C(=O)N=C2S1	12	11	3	-1	57*	31
O=C(O)CCNC(=O)CCCn1nnc2ccccc2c1=O	0	-4	-2	92*	-8	-3
CCOC(=O)c1ccc(NS(=O)(=O)c2ccc3c(c2)oc(=O)n3C)cc1	-7	-3	-9	32*	6	8
N#Cc1ccccc1CSc1nc2ccc(NC(=O)c3ccccc3C(=O)O)cc2s1	99*	1	1	-2	-1	9
N#C/C(=N\O)c1nc(-c2ccccc2)cs1	89*!	0	3	0	9	5
Cc1ccc(NC(=O)Cn2nnc(C(=O)NCCc3ccccc3)c2N)c(C)c1	3	16	x	-1	11	x
CCCCCCCCNS(=O)(=O)CC1NCc2cc(OC)ccc21 (stereo not given)	x	x	3	x	x	3
CC1SC(=NC(=O)c2ccncc2)NC1=O (stereo not given)	90*	-11	13	-2	-3	-2
COc1ccc(Cn2c(C)cc(O)cc2=O)cc1	x	x	-1	x	x	3
CON=C(C(=O)NC1C(=O)N2C(C(=O)O)=C(CSc3nc(=O)c(=O)[nH]n3C)CSC12)c1csc(N)n1 (stereo not given)	x	2	21*	x	2	17
O=C(O)C1CC(c2ccccc2)=Nc2ccccc2S1 (stereo not given)	x	-5	14	2	-18	1
CC(=O)Nc1cc(-c2cccnc2)cn2c(-c3cccc(C(F)(F)F)c3)cnc12	x	5	1	x	x	5
Cc1ccccc1NC(=O)CC1SC(=O)N(c2ccccc2)C1=O (stereo not given)	97*	-29	15	4	-11	26
CCCCOc1ccc(CSc2nc(C)[nH]c2[N+](=O)[O-])cc1[N+](=O)[O-]	99*	-2	-2	-1	x	33
CCN(CCCNC(=O)C1CCC(=O)N1Cc1ccccc1Cl)c1cccc(C)c1 (stereo not given)	99*	0	-1	8	-2	-4
NS(=O)(=O)c1cc(C(=O)Nc2ccc3c(c2)CCC3)ccc1Cl	6	-2	2	4	6	3
Cc1c(C(=O)c2ccc(Cl)c([N+](=O)[O-])c2)c2ccccn2c1CCC#N	40	11	0	-4	26	3
Oc1ccc(Oc2ncc(Cl)cc2Cl)cc1	99*	-4	-2	2	-3	-2
Cc1cc(SCC(=O)N/N=C/c2ccc(C(=O)O)cc2)nc2ccccc12	99*	4	-3	-1	-1	5
CC1CCN(C2(O)C(=O)Nc3ccc([N+](=O)[O-])cc32)CC1 (stereo not given)	6	7	-2	2	10	3
